PubChem BioAssay (EPA / NIEHS)
Inconclusive results are not listed. The source made the active and inactive calls. The calls were made as follows: active = hit-call score of the fitted dose curve at least 0.9, where 1 is the maximum; inconclusive = response in the unintended direction; inactive = score below 0.9.

test: ATG_XTT_Cytotoxicity: Cytotoxicity Assessment in the Attagene TRANS-FACTORIAL HepG2 Assay (AID 2283584)
In short: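 Viability endpoint from XTT after 24 h chemical exposure of reporter-transfected human HepG2 liver cells; signal loss fitted relative to DMSO negative control.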

SMILES	outcome
CCN(Cc1cccc(S(=O)(=O)O)c1)c1ccc(C(=C2C=CC(=[N+](CC)Cc3cccc(S(=O)(=O)[O-])c3)C=C2)c2ccccc2)cc1	inactive
CCCCCCCCCCCCCCCC(=O)OCC	inactive
COC(=O)c1ccccc1OC	inactive
CCO[Si](CCCN=C=O)(OCC)OCC	inactive
CCc1c(C(=O)O)c(=O)cnn1-c1ccc(Cl)cc1	inactive
NC(=O)OCC(COC(N)=O)c1ccccc1	inactive
Cc1ccccc1C	inactive
COc1ccc(-c2coc3cc(O)ccc3c2=O)cc1	inactive
CCCCCC(C)O (stereo unspecified)	inactive
CC(C)c1ccc(C=O)cc1	inactive
CCCCCC/C=C/C=O	inactive
O=C(O)c1cc(Cl)cc([N+](=O)[O-])c1Cl	inactive
O=CN1CCCCC1	inactive
c1cc(C(c2ccc(OCC3CO3)cc2)C(c2ccc(OCC3CO3)cc2)c2ccc(OCC3CO3)cc2)ccc1OCC1CO1 (stereo unspecified)	inactive
NC(=O)C1CO1 (stereo unspecified)	inactive
Cn1c(=O)[nH]c2ncn(C)c2c1=O	inactive
Clc1nc2ccccc2s1	inactive
CC1(C)[C@H]2CC[C@]1(C)C(=O)C2	inactive
CCC(C)(C)C1CCCCC1OC(C)=O (stereo unspecified)	inactive
C=CCOCC(O)CCl (stereo unspecified)	inactive
ON(Cc1ccccc1)Cc1ccccc1	inactive
C=C(C)C(=O)OCCOc1ccccc1	inactive
CC(C)c1ccc(C#N)cc1	inactive
C=CC(=O)OCC(Br)CBr (stereo unspecified)	inactive
O=P(O)(O)Oc1ccccc1	inactive
CC[C@H]1OC(=O)[C@H](C)[C@@H](O[C@H]2C[C@@](C)(OC)[C@@H](O)[C@H](C)O2)[C@H](C)[C@@H](O[C@@H]2O[C@H](C)C[C@H](N(C)C)[C@H]2O)[C@](C)(O)C[C@@H](C)C(=NOCOCCOC)[C@H](C)[C@@H](O)[C@]1(C)O	inactive
